Reference: PubChem BioAssay (EPA / NIEHS)
Records with an inconclusive call do not appear. Active and inactive are the calls of the source. How the source made its calls: active means hit-call score of the fitted dose curve at least 0.9, where 1 is the maximum; inconclusive means response in the unintended direction; inactive means score below 0.9.

Biological target: guinea pig Sigma Receptor, Non-selective Binding, SIGMAR1 (gene 100135589) (UniProt Q60492)
Assay: NVS_OR_gSIGMA_NonSelective: NovaScreen (NVS) Nuclear Receptor Binding Assay for guinea pig Sigma Receptor, Non-selective Binding (AID 2283367)
Procedure, shortened: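 Guinea pig brain membranes, cell-free radioligand binding; read 1 h after dosing by filter-based scintillation counting. Loss of signal vs DMSO baseline taken as displacement. Primary screen single concentration 25 uM in duplicate; actives retested in concentration series.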

Sequence of guinea pig Sigma Receptor, Non-selective Binding, SIGMAR1 (gene 100135589) (Q60492 whole entry, looked up): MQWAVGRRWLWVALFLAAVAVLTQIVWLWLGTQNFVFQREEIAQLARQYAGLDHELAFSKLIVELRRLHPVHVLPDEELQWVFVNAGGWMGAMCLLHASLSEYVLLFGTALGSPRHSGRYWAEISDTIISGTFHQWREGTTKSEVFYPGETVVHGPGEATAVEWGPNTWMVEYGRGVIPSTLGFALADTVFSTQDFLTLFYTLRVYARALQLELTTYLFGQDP

Compound	AC50
COc1ccc(CCN2CCC(Nc3nc4ccccc4n3Cc3ccc(F)cc3)CC2)cc1	1240 nM (active)
CN(c1nccc(=O)[nH]1)C1CCN(c2nc3ccccc3n2Cc2ccc(F)cc2)CC1	976 nM (active)
C1=CC2C3C=CC(C3)C2C1 (stereo not given)	13000 nM (active)

Tested on: guinea pig Dopamine Transporter (DAT), gene 100714898
Assay: NVS_TR_gDAT: NovaScreen (NVS) Transporter Assay for guinea pig Dopamine Transporter (DAT) (AID 2283369);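 further: active compounds lower bound radioligand signal relative to DMSO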
Procedure, shortened: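 Test chemicals were incubated 2 h with guinea pig striatal membranes and a radioligand; bound label was separated by filtration and counted. Screening ran at 25 uM, followed by concentration-response testing to a 50 uM maximum.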

Compound	AC50	outcome
CN(C)C(=S)SC(=S)N(C)C	6190 nM (active)	–
CCN(CCC#N)c1ccc(N=Nc2ccc([N+](=O)[O-])cc2)cc1	–	inactive
ClC(c1ccccc1)(c1ccccc1)c1ccccc1	–	inactive
O=C1OC[C@H](Cc2cccc(O)c2)[C@H]1Cc1cccc(O)c1	771 nM (active)	–
COc1ccc(CCN2CCC(Nc3nc4ccccc4n3Cc3ccc(F)cc3)CC2)cc1	4410 nM (active)	–
CN(c1nccc(=O)[nH]1)C1CCN(c2nc3ccccc3n2Cc2ccc(F)cc2)CC1	1760 nM (active)	–
CC(C)(C)CC(C)(C)c1ccc(OCCOCC[N+](C)(C)Cc2ccccc2)cc1	1750 nM (active)	–
